In PubChem BioAssay AID1159580 (chemical genetic matrix, 2015):
In all, about 5,500 compounds went through this assay and about 2,000 (36%) were called active. Inconclusive results (about 18%) are left out. No stated cut-off is given here; in the data, active means normalized growth mostly below about 0.91 (no sharp cut-off); inconclusive means no clear call, values can overlap the other calls; inactive means mostly above about 0.92. Some of the results follow.

Assay: chemical genetic growth profiling, strain panel (AID 1159580);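 further: tested at 20 µM; growth read once vehicle control cultures reached saturation at 30 °C; 1 = growth at the plate median or of vehicle wells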
Details: S. cerevisiae deletion strains, growth OD
[1] = locus YAL040C, strain CLN3, stronger effect = lower value
[2] = locus YDR363W, strain ESC2, stronger effect = lower value
[3] = locus YER002W, strain NOP16, stronger effect = lower value
[4] = locus YNL128W, strain TEP1, stronger effect = lower value
[5] = locus YNL153C, strain GIM3, stronger effect = lower value
[6] = locus YNL175C, strain NOP13, stronger effect = lower value
[7] = locus YNL197C, strain WHI3, stronger effect = lower value
[8] = locus YNL224C, strain SQS1, stronger effect = lower value
[9] = locus YNL322C, strain KRE1, stronger effect = lower value
[10] = locus YOR083W, strain WHI5 (second series), stronger effect = lower value

Measured: normalized growth

CC(=O)N[C@@H](Cc1c[nH]c2ccccc12)C(=O)OCc1cc(C(F)(F)F)cc(C(F)(F)F)c1
inactive: locus YAL013W, strain DEP1, stronger effect = lower value 0.999 | [1] 1.02 | [2] 1.01 | [3] 1 | locus YMR263W, strain SAP30, stronger effect = lower value 0.994 | [4] 1.03 | [5] 0.969 | [6] 0.985 | [7] 0.994 | [8] 0.994 | [9] 1.01 | [10] 1.03

C#CCN[C@H](C)Cc1ccccc1
inactive: [1] 1 | locus YCL061C, strain MRC1 (second series), stronger effect = lower value 0.992 | locus YDR150W, strain NUM1, stronger effect = lower value 0.997 | [2] 1.01 | [3] 0.996 | locus YGR078C, strain PAC10, stronger effect = lower value 0.987 | locus YJR075W, strain HOC1, stronger effect = lower value 0.994 | [4] 0.998 | [5] 1 | [6] 0.997 | [7] 0.982 | [8] 0.995 | [9] 0.998 | [10] 1.03 | locus YPL241C, strain CIN2, stronger effect = lower value 0.999
